# Bioassay records: PubChem BioAssay, The Scripps Research Institute Molecular Screening Center
# An excerpt weighted towards active compounds, which were near 3.3% of everything screened.
# NOD2 RIPK2 PPI: NOD2-RIPK2 binding disruptors in cells, primary screen, fluorescence, CHO cells, BLA complementation | Receptor-interacting serine/threonine-protein kinase 2 (Homo sapiens), O43353 | CCF4 ratio | inhibition, % at 4.98 µM | 360,000 compounds, 0.38% hits | AID 624267, 2012; in the data active means inhibition above about 21%;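 further: 0% = vehicle only and 100% = reference blocker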
# rCAG binder: binders of r(CAG) RNA repeats, primary screen, biochemical, fluorescence; r(CAG) RNA repeat, TO-PRO-1 dye displacement fluorescence; inhibition, % at 3 µM; 370,000 compounds, 1.3% hits;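 active means inhibition above the plate cutoff, the mean of all test compounds on that plate plus 3 SD, cut at about 35% in these data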;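 further: 0% = DMSO alone and 100% = 100 µM mitoxantrone as full dye displacement; higher means more dye released from RNA so lower well fluorescence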
# PRMT1 inh: PRMT1 methyltransferase inhibitors, primary screen, biochemical, fluorescence polarization; Protein arginine N-methyltransferase 1 (Homo sapiens), Q99873; recombinant PRMT1, activity-based probe fluorescence polarization; inhibition, % at 2.79 µM; 370,000 compounds, 1.3% hits; AID 652257, 2013;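 active means inhibition above about 21% made by adding two undisclosed values, limit read from the data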
# Target sequence (Q99873 whole entry, looked up): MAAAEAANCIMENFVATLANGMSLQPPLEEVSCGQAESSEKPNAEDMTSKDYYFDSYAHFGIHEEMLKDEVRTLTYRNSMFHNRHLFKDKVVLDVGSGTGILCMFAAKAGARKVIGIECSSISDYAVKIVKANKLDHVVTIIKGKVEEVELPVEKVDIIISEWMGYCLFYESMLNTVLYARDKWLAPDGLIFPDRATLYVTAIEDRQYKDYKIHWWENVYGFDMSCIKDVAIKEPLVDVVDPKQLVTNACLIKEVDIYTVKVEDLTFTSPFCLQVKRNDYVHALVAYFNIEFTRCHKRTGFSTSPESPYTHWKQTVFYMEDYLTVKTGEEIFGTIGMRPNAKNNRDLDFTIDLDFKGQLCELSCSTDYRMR
# ABHD5-PLIN5 inh: ABHD5-PLIN5 interaction inhibitors, primary screen, cell lysate, split luciferase complementation, luminescence; Split G. princeps luciferase complementation, 4 h; 360,000 compounds, 0.78% hits; inhibition, % at 4 µM; AID 602281, 2012; Perilipin-5 (Homo sapiens) + 1-acylglycerol-3-phosphate O-acyltransferase ABHD5 (Homo …;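 active means inhibition above the mean inhibition across every tested compound plus 3 SD, cut at about 22% in these data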;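 further: 0% = DMSO only wells and the 100% control is not disclosed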
# TLR4-MyD88 BLA: inhibitors of TLR4-MyD88 association in cells, primary screen, cell-based, HeLa CL3-4, BLA complementation, FRET ratio. 200,000 compounds, 0.18% hits. Toll-like receptor 4 (Homo sapiens) + Myeloid differentiation primary response protein …. inhibition, % at 8.4 µM. HeLa CL3-4 TLR4/MyD88 BLA complementation; in the data active means inhibition above about 25%;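 further: 0% = vehicle and 100% = reference inhibitor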
# TLR9-MyD88 block: inhibitors of TLR9-MyD88 association in cells, primary screen, cell-based, CHO, BLA complementation, fluorescence. CCF4 FRET ratio. inhibition, % at 4.98 µM. 340,000 compounds, 0.21% hits. AID 504734, 2011;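 active means inhibition above the mean over all tested compounds plus 3 SD, cut at about 21% in these data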;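 further: 0% = DMSO only wells and 100% = clavulanate BLA inhibitor control wells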
# ABHD5 PLIN5 conf: ABHD5-PLIN5 interaction inhibitors, confirmation, biochemical, luminescence. shares compounds with ABHD5-PLIN5 inh. inhibition, % at 4 µM. 2,200 compounds, 67% hits; in the data active means inhibition above about 23%;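 further: 0% = DMSO vehicle wells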
# HNF4 split-luc: HNF4 dimerization inhibitors, counter-screen for ABHD5-PLIN5 interaction inhibitor project, biochemical, split-luciferase complementation, luminescence. shares compounds with ABHD5-PLIN5 inh. 2,200 compounds, 77% hits. AID 651674, 2012. inhibition, % at 4 µM;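 active means mean inhibition across replicate wells exceeding the computed hit threshold, cut at about 13% in these data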;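 further: light from luciferase halves that rejoin when HNF4 fusion proteins dimerize; 0% = DMSO only wells and the 100% control is not given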
# The depositor's hits bear a star; . = not tested or not shown.
SMILES,NOD2 RIPK2 PPI,rCAG binder,PRMT1 inh,ABHD5-PLIN5 inh,TLR4-MyD88 BLA,TLR9-MyD88 block,ABHD5 PLIN5 conf,HNF4 split-luc
O=C(NCCN1CCOCC1)c1ccc(NS(=O)(=O)c2ccccc2)cc1,-6,0,-3,3,.,7,.,.
COc1cccc(CSc2ccc(S(=O)(=O)N3CCOCC3)cc2C(=O)NCC2CCCO2)c1OC (centres undefined),-8,-4,1,6,4,3,.,.
COc1ccc(C(=O)Cn2c(NCCO)nc3ccccc32)cc1OC,-8,-2,-5,1,-2,0,.,.
Cc1ccc(S(=O)(=O)N2C[C@H]3n4c(=O)ccc(=O)n4C[C@H](OC(=O)NCC4CCCCC4)[C@@]3(O)C2)cc1,12,4,3,26*,.,-11,63*,45*
COc1ccc(C(C(=O)NC2CCCCC2)n2c(=O)c(-c3ccco3)nc3ccccc32)cc1 (centres undefined),-12,26,13,66*,.,.,85*,30*
COc1ccccc1-c1cc(C(F)(F)F)nc(S(=O)(=O)CCCC(=O)Nc2cccnc2Cl)n1,9,2,3,32*,14,13,51*,69*
COc1ccc(C2SCCN2C(=S)Nc2cccc(C(F)(F)F)c2)cc1 (centres undefined),-1,2,8,-1,0,-5,.,.
O=C(C=Cc1ccco1)c1cc(Cl)ccc1O,-2,18,10,27*,.,1,53*,34*
CN(C)C(CNc1ccc(C(F)(F)F)cc1[N+](=O)[O-])c1ccccc1 (centres undefined),-7,-6,-2,-2,.,-2,.,.
CCOc1ccc(C(=O)COC(=O)c2nn(CC)c(=O)c3ccccc23)cc1,0,6,4,8,.,-1,.,.
N#Cc1ccc(-c2ccccc2)nc1SCC(=O)c1cccc(Cl)c1,8,4,7,1,18,18,.,.
CC1=NOC(=O)/C1=C\c1ccc(-c2cccc(Cl)c2)o1,9,.,.,51*,13,17,99*,106*
NS(=O)(=O)c1ccc(N2N=C(c3ccccc3)CC2c2ccccc2)cc1 (centres undefined),-10,7,1,-7,-20,-31,.,.
CCOC(CN=c1nc(N(C)C)ss1)OCC,7,-1,1,81*,.,0,78*,101*
CCCCCCCCN1C(=O)[C@@H](CC(=O)NCCCOC)C[C@@]2(C(=O)OC)C1=C[C@H](C(C)(C)C)O[C@@H]2C,.,4,2,.,.,.,.,.
O=c1[nH]c(/C=C\c2cccc(F)c2)nc(O)c1[N+](=O)[O-],4,3,-1,36*,.,7,69*,54*
Clc1ccc2nc(-c3ccco3)c(Cc3ccccc3)n2c1,2,21,24*,55*,.,.,58*,72*
CCc1nc2c(OCc3ccc(Cl)cc3)cccn2c1N(C)C(=O)c1ccc2c(c1)OCO2,11,4,-1,16,.,.,.,.
CCCCCNC(=O)C(c1cc2ccccc2o1)n1c(=O)c(-c2ccco2)nc2ccccc21 (centres undefined),-12,34,17,94*,.,.,85*,14*
Cc1cccc(C)c1NC(=O)C(CCc1ccccc1)n1c(=O)c(-c2ccccc2)nc2ccccc21 (centres undefined),11,10,-2,26*,.,.,31*,13*
COc1ccc2nc3ccccc3nc2c1N,2,6,13,38*,.,-8,0,10
CCCCNC(=O)c1cn(C)c2ccc(S(=O)(=O)N3CC(C)CC(C)C3)cc2c1=O (centres undefined),-17,.,.,16,.,2,.,.
Cc1noc(/C=C/c2cccnc2)c1[N+](=O)[O-],2,-2,-1,37*,.,2,48*,33*
CC(=O)Oc1c(Br)cc(N(C(C)=O)S(=O)(=O)c2ccccc2)c2ccccc12,-4,6,12,45*,.,1,48*,14*
O=C(CSc1nnc(-c2ccncc2)n1Cc1ccco1)c1ccc(Cl)cc1,-1,8,7,32*,-21,6,18,29*
SMILES,NOD2 RIPK2 PPI,rCAG binder,PRMT1 inh,ABHD5-PLIN5 inh,TLR4-MyD88 BLA,TLR9-MyD88 block,ABHD5 PLIN5 conf,HNF4 split-luc
O=C(CN1CCC2(CC1)OCCO2)c1ccc2cc[nH]c2c1,5,5,0,102*,-13,2,5,10
CC1(C(=O)Nc2cccc(OC(F)(F)F)c2)Cc2c(-c3ccc(C(N)=O)cc3)ccnc2O1 (centres undefined),3,1,0,-1,.,.,.,.
COC(=O)N1CCc2c(sc(NC(=O)C3COc4ccccc4O3)c2C(N)=O)C1 (centres undefined),8,12,4,40*,.,-1,1,8
COc1ccc(NC(=O)C(c2ccc(C(F)(F)F)cc2)n2c(=O)c(-c3ccco3)nc3ccccc32)cc1 (centres undefined),-8,17,5,12,.,.,.,.
O=C(O)c1cc(N2C(=O)C3CC=CCC3C2=O)ccc1NCc1cccnc1 (centres undefined),12,8,1,1,6,-6,.,.
CCN(CC)CCNC(=O)c1ccc(NC(=O)c2cn(-c3ccccc3)nc2-c2cccs2)cc1,-11,8,-3,35*,-9,-2,18,-5
COC(=O)C[C@@H]1CC[C@H](NC(=O)c2cnccn2)[C@@H](CO)O1,-5,3,-1,-2,.,.,.,.
CN1C(=O)/C(=C\C(=O)c2cccs2)c2ccccc21,15,9,16,65*,16,1,67*,87*
O=C1COc2ccccc2C(c2nnnn2-c2ccc3ccccc3c2)N1C1CC1 (centres undefined),.,3,-1,.,.,.,.,.
CCC(=O)Nc1cccc(C(=O)/C=C/c2cccs2)c1,-16,6,6,33*,3,5,49*,37*
Cc1cc(O)c(CN(C)C)c2c1C(=O)/C(=C/c1ccco1)O2,11,31,13,12,.,13,.,.
O=C(NCc1ccco1)/C(=C/c1ccc(C(F)(F)F)cc1)c1nc2ccccc2[nH]1,-6,13,1,19,4,1,.,.
O=c1[nH]c(/C=C\c2cccc(Cl)c2)nc(O)c1[N+](=O)[O-],1,1,4,51*,.,-8,88*,75*
